Laboratory results: PubChem BioAssay AID1851 (National Center for Advancing Translational Sciences (NCATS), 2009)
Out of some 16,000 compounds screened, about 2,600 (16%) were called active. Another 20% or so got no clear call; they are omitted. Calls follow the shape of the dose curve; as a rule, active = well fitted curve in the direction sought with a large enough effect; inconclusive = small, poorly fitted or top-dose-only effect, or effect the other way; inactive = no such curve, though single readings can be large or run the other way. The list is a sample of the results. More than one record can exist for a structure, and the calls need not agree.

molecular target: Cytochrome P450 2D6 (Homo sapiens) (UniProt P10635); test: Cytochrome panel assay with activity outcomes; conditions: recombinant CYP, pro-luciferin dealkylation, luminescence, p450-cyp2d6; series mostly up to 57.1 µM
% is scaled to controls: 0 for no effect and ±100 for the full control effect.

Sequence of Cytochrome P450 2D6 (Homo sapiens) (P10635 whole entry, looked up): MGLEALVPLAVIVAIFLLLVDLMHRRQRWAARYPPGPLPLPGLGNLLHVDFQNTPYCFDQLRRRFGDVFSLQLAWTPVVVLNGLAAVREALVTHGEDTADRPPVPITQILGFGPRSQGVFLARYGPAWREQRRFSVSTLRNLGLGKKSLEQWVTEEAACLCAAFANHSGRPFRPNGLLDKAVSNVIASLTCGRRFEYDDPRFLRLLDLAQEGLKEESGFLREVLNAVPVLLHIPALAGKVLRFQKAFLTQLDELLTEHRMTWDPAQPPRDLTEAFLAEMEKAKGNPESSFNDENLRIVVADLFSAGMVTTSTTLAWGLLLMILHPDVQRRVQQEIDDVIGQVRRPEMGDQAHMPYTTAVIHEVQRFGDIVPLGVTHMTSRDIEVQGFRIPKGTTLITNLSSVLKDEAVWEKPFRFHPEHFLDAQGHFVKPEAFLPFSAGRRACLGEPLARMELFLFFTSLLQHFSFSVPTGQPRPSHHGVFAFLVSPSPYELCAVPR

SMILES	AC50	activity, negative = inhibition
Cc1cnc(CNc2ncncc2-c2ccccc2C(F)(F)F)cn1	inactive	
C#C[C@]1(O)CC[C@@H]2[C@H]3CCC4=CCCC[C@@H]4[C@@H]3CC[C@@]21C	inactive	
Cc1cc(C)n2nc(SCc3cc(=O)oc4ccc5ccccc5c34)nc2n1	inactive	
Cc1nnc(NC(=O)c2oc3c(ccc4ccccc43)c2C)s1	inactive	
O=C(O)/C=C1\NC(=O)c2ccccc21	inactive	
Cc1ccc(C)c(Cn2cnc3c(cnn3C(C)(C)C)c2=O)c1	inactive	
Cc1ccc(/C=C2\OC(=O)c3ccccc32)cc1	inactive	
C=CCN(CC=C)C(=S)NC(=O)c1ccc(OC)c(Br)c1	0.708 µM (active)	
COc1ccc(-n2ccnc2SCC(=O)Nc2ccc(OC)cc2OC)cc1	inactive	
O=C(O)Cc1nn(Cc2ccc(Br)cc2F)c(=O)c2ccccc12	inactive	
COc1ccc2c(c1)-c1ccccc1S(=O)(=O)N2C(C)=O	inactive	
O=[N+]([O-])c1ccc(C2CCCC/C2=N\OCc2cccc(F)c2)c([N+](=O)[O-])c1 (centres undefined)	inactive	
CN1CCN(c2ncc3nc(-c4cc(F)cc(F)c4)c(=O)n(C)c3n2)CC1	inactive	
CC(=O)c1cc(NC(=O)c2cccc(C(F)(F)F)c2)c(=O)oc1/C=C/N(C)C	inactive	
Cc1noc(C)c1CS(=O)(=O)c1ccc(Br)cc1	inactive	
CN1C(=C2C(=O)OC(C)(C)OC2=O)Sc2ccccc21	inactive	
O=C(NCc1cccnc1)C1COc2ccccc2O1 (centres undefined)	inactive	
O=C(COC(=O)c1cccnc1)c1ccc(Cl)c(Cl)c1	2.51 µM (active)	
CCc1cc2c(NCc3ccco3)ncnc2s1	17.8 µM (active)	
CC(C)=CCc1c(C)nc2ccccc2c1C(=O)O	inactive	
O=S(=O)(c1ccccc1)N1CN2CN(C1)CN(S(=O)(=O)c1ccccc1)C2		2.33% [at 11.4 µM] (inactive)
N=C(N)C(N=Nc1ccccc1)C(=N)N (centres undefined)		-0.561% [at 11.4 µM] (inactive)
C=CCn1c(SCC(=O)N2CCc3ccccc3C2)nc2ccccc2c1=O	15.8 µM (active)	
N[C@@H](C(=O)O)c1ccc(C(=O)O)c(C(=O)O)c1	7.94 µM (active) and inactive	
O=P(O)(O)O[C@@H]1O[C@H](CO)[C@@H](O)[C@H](O)[C@@H]1O		9.85% [at 11.4 µM] (inactive)
Cc1cccnc1NC(=O)C12CCC(C)(C(=O)O1)C2(C)C (centres undefined)	inactive	

SMILES	AC50	activity, negative = inhibition
CC(=O)c1ccc(-n2c(CCC(=O)O)ccc2-c2cccs2)cc1	inactive	
CCOC(=O)c1ccc(NC(=O)C2(c3ccc(OC)cc3)CCOCC2)cc1	inactive	
COC(=O)C1=C(C)NC(C)=C([N+](=O)[O-])[C@H]1c1ccccc1C(F)(F)F	inactive	
CN(Cc1ccco1)c1ccnc(-c2ccoc2)n1	inactive	
COc1ccccc1-c1c(C)oc2c(CN3CCN(CCO)CC3)c(O)ccc2c1=O	inactive	
O=c1c(-c2cccs2)nc2cnc(Oc3ccccc3)nc2n1Cc1cccs1	inactive	
O=c1c(-c2cccc(F)c2)nc2cncnc2n1C1CC1	inactive	
CCOc1ccc(-n2cc(C(=O)NCc3ccco3)c3cc(OC)c(OC)cc3c2=O)cc1	inactive	
COc1ccc2[nH]cc(CCNc3ccnc(-c4cccnc4)n3)c2c1	1.26 µM (active)	
N#Cc1ccc(CN2CC3(CCN(C(=O)c4cccc(F)c4)CC3)C2)cc1	inactive	
O=C(C[C@@H]1C=Cc2ccccc2N1C(=O)c1ccccc1)c1ccccc1		-16.3% [at 11.4 µM] (inactive)
C[C@@]1(C(=O)O)CCC[C@@H]1C(=O)O		9.41% [at 11.4 µM] (inactive)
CCOc1c(OC(C)=O)ccc(/C=C/c2ccc3cccc(OC(C)=O)c3n2)c1[N+](=O)[O-]	10 µM (active)	
O=C(Oc1ccccc1)N1CCC2(CC1)CN(c1ccccc1)C2	inactive	
O=c1c(-c2ccc(Cl)cc2)nc2cnc(N3CCNCC3)nc2n1Cc1ccc(F)cc1	inactive	
Oc1ccc(CNCc2ccccc2)c2cccnc12	1.58 µM (active)	
N#C/C(=C\c1cc([N+](=O)[O-])c(N2CCCCC2)cc1N1CCCCC1)c1nn(-c2ccccc2)c(N)c1C#N	inactive	
COC(=O)[C@@H]1CC[C@H](C)[C@@H](c2ccc(C)cc2)N1C(=O)c1ccc(/C=N\O[C@@H]2O[C@H](COC(C)=O)[C@H](OC(C)=O)[C@H](OC(C)=O)[C@H]2OC(C)=O)cc1		-6.2% [at 11.4 µM] (inactive)
Cn1cnnc1SCC(=O)n1c2ccccc2c2ccccc21	inactive	
Cc1ccc(Sc2c([N+](=O)[O-])ncn2C)cc1	inactive	
COc1ccc(NC(=O)CSC2=NC(=O)CC(C)=N2)cc1	inactive	
Cn1c(OCc2ccc3c(c2)OCO3)nc2c1c(=O)n(Cc1ccc(Cl)c(Cl)c1)c(=O)n2C	5.01 µM (active)	
S=C(NCCSCc1c(Cl)cccc1Cl)Nc1ccccc1	4.47 µM (active)	
C/C(CCC(=O)OC[C@@H]1O[C@H](C#Cc2ccccc2)C=C[C@@H]1Oc1ccc(C)cc1)=N/O[C@@H](C)CN1CCCc2nc(C)c(C)cc21	3.16 µM (active)	
CCOc1nc(N=C(N)N)nc2c(C)cccc12	inactive	
CNC(=O)CCc1nc(-c2ccc(C(C)(C)C)cc2)no1	inactive	

SMILES	AC50	activity, negative = inhibition
OCCN(C=NC1=NN(c2cccc(C(F)(F)F)c2)CC1)CCO	inactive	
Cn1c(=S)c2[nH]c(SCc3cccnc3)nc2n(C)c1=O		14% [at 11.4 µM] (inactive)
COc1cc2c(cc1OC)C(C(=O)Nc1cccc(C)n1)C(c1cccnc1)N(C)C2=O (centres undefined)	inactive	
CC(C)C(=O)Nc1cc2c(cc1C(=O)c1ccccc1)OCCO2	inactive	
Cn1cccc1C(=O)N1CCC2(CC1)CN(c1ccccn1)C2	inactive	
COc1ccc(S(=O)(=O)NC2(C(F)(F)F)N=C3SCCN3C2=O)cc1 (centres undefined)	inactive	
CC(=O)Nc1cccc(N2C(=O)CCC2=O)c1	inactive	
CC[C@@H](c1ccccc1)n1c(=O)n2n(c1=O)[C@H]1[C@H](O)[C@H]3O[C@@H]3/C(=N/OC/C=C(\C)CCC=C(C)C)[C@@H]1CC2		3.1% [at 11.4 µM] (inactive)
COC(=O)Cc1cc(=O)n2[nH]c(C)c(-c3ccccc3)c2n1	inactive	
CCOC(=O)c1ccccc1OCc1cc(/C=N/n2cnnc2)ccc1OC	inactive	
COC(=O)c1c(C)[nH]c(O)c1C=Nc1ccc(C(C)C)cc1	inactive	
C#CCSc1nnc(-c2sc3ccccc3c2Cl)o1	inactive	
COCCn1c(=O)cnc2cnc(Nc3ccccc3)nc21	inactive	
CCOCCCNC(=O)CCS(=O)(=O)Cc1ccc(C)cc1	inactive	
O=C1C=C(Nc2nc(C(=O)O)cc(=O)[nH]2)c2ccccc2C1=O		-6.72% [at 11.4 µM] (inactive)
COc1ccc2[nH]cc(CCNc3ncncc3-c3ccc(C(=O)N(C)C)cc3)c2c1	15.8 µM (active)	
CC1CCN(C(=S)c2ccc(O)cc2)CC1	inactive	
CN1CCN(c2ncc3nc(-c4ccccc4)c(=O)n(Cc4cccs4)c3n2)CC1	inactive	
CC(NC(=O)c1ccc(Cn2cc([N+](=O)[O-])cn2)o1)c1ccccc1 (centres undefined)	inactive	
CN(Cc1ccco1)c1cc(-c2ccc3c(c2)OCO3)ncn1	12.6 µM (active)	
Cc1nonc1NC(=O)N1CCCC1	inactive	
O=C(N/C(=C/c1ccc(Br)cc1)c1nc2ccccc2[nH]1)c1ccco1	12.6 µM (active)	
Cc1ccccc1-c1nc(N(C)C)c2ccccc2n1	12.6 µM (active)	
COc1ccc(Nc2cc(=O)n(C3CCCCC3)c(=O)[nH]2)c(OC)c1	inactive	
CCOc1ccc(C(=O)CCC(=O)O)cc1	inactive	
CCCCCC1=C2CNC(CC(C)C)(C(=O)OC)C=C2C(C)C1=O (centres undefined)	5.01 µM (active)	

SMILES	AC50	activity, negative = inhibition
O=C(COC(=O)c1cccc(S(=O)(=O)N2CCN(c3ccccc3)CC2)c1)NCc1ccco1	inactive	
COc1ccccc1CNc1ncnc2ccc(-c3ccc4c(c3)OCO4)cc12	0.794 µM (active)	
O=C(O)CC(O)C(=O)O (centres undefined)	inactive	
Cc1ccc(C2CC2C(=O)NN)cc1 (centres undefined)	inactive	
CSc1ccc2nnc(-c3cccc(F)c3)n2n1	inactive	
CN(C)CCCn1cc(C2=C(c3c[nH]c4ccccc34)C(=O)NC2=O)c2ccccc21	inactive	
CC(=O)Nc1ccc(S(=O)(=O)NC2(C(F)(F)F)NC(=O)N(c3ccc(Cl)cc3)C2=O)cc1 (centres undefined)	inactive	
COc1cccc(Cn2c(=O)c(-c3ccc(Cl)cc3)nc3cnc(OC)nc32)c1	inactive	
CCNc1ncc2nc(-c3cccs3)c(=O)n(Cc3cccc(OC)c3)c2n1	inactive	
COc1ccc(-c2cc(C(=O)Nc3cnn(Cc4ccccc4C)c3)no2)cc1OC	inactive	
Cc1cc(C(=O)Nc2c(C)n(C)n(-c3ccccc3)c2=O)c2ccccc2n1	inactive	
CCCNC(=O)c1c(C)cc(=O)oc1C	inactive	
CCCC/C=C/C(NC(=O)c1ccccc1)c1ccccc1 (centres undefined)	inactive	
Cc1ccc(-c2[nH]n3c(=O)c4c(nc3c2C)CCCC4)cc1	25.1 µM (active)	
CCCS(=O)(=O)N1CCCC(C(=O)N2CCOCC2)C1 (centres undefined)	inactive	
C[C@@H](C(=O)NCc1ccccn1)[C@@H]1C[C@@]1(C)[C@@H](NC(=O)OCc1ccccc1)c1ccccc1	12.6 µM (active)	
O=C(/C=C\NCC(=O)c1ccccc1)c1ccccc1	inactive	
O=C(CCNC(=O)c1ccccc1)OCN1C(=O)c2ccccc2C1=O	inactive	
CC(CC(=O)O)CC(=O)Nc1ccc(S(N)(=O)=O)cc1 (centres undefined)	inactive	
CCNC(=S)NNC(=O)c1cc(CC(C)C)nc2ccccc12	inactive	
O=C(Nc1ccn(Cc2ccccc2F)n1)c1ccc(COc2cc(Cl)ccc2Cl)o1	inactive	
CC(C)(C)c1ccc(NS(=O)(=O)c2ccc(N)cc2)cc1		18.9% [at 11.4 µM] (inactive)
COC(=O)\C(C(C)=O)=C(/C=C/C=C/C=C/N(C)C)N(C)C	inactive	
Clc1ccc([C@H](Cn2ccnc2)OCc2csc3c(Cl)cccc23)c(Cl)c1	5.01 µM (active)	
Cc1ccc(CNc2nc(N)c([N+](=O)[O-])c(Nc3ccc(F)cc3)n2)cc1	inactive	
Cc1ccc(S(=O)(=O)n2ccc(-c3cccc(OCc4c(F)cccc4Cl)c3)n2)cc1	inactive	
